Assay outcomes deposited in PubChem BioAssay by Sanford-Burnham Center for Chemical Genomics.
In the library only some 6.3% were active in any assay of this set; here they are far more common.
tim10-1 inh: inhibits growth of tim10-1 mutant yeast. S. cerevisiae tim10-1 ts strain growth, BacTiter-Glo, 24 h. AID 463190. hit rate 2.2% among 330,000. inhibition, % at 20 µM;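 active = inhibition of at least 40%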;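 also: mutant grown at 25 °C; 0% = DMSO wells with yeast and 100% = wells holding no yeast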
TIM10 inh: growth inhibitors of TIM10 yeast strain; S. cerevisiae TIM10 strain growth, BacTiter-Glo luminescence, 24 h; inhibition, % at 10 µM; hit rate 1.4% among 330,000; AID 463195;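 active = inhibition of 40% or more at the single tested concentration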;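 also: wild-type TIM10 isogenic control strain grown at permissive 25 °C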
MPTP block: inhibitors of mitochondrial permeability transition pore. isolated mouse mitochondria, Ca2+ swelling absorbance, 30 min. inhibition, % at 10 µM. hit rate 1.4% among 360,000;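 active = inhibition of 50% or more, scaled per plate between neutral and stimulator controls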;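 also: 0% = DMSO wells given calcium and 100% = 1 mM EGTA wells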
tim23-1 inh: growth inhibitors of tim23-1 mutant yeast. inhibition, % at 20 µM. hit rate 1.3% among 330,000. S. cerevisiae tim23-1 growth, BacTiter-Glo luminescence, 24 h;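 active = growth inhibition of the mutant yeast at or above 50%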;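 also: temperature-sensitive mutant grown at 25 °C; plate controls were DMSO-treated mutant yeast for no effect and medium wells lacking yeast for full effect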
Mdm2-MdmX inh: human Mdm2/MdmX binding inhibition; O15151+Q00987; SaOS-2 split-luciferase Mdm2/MdmX complementation, luminescence; inhibition, % at 8 µM; hit rate 3% among 330,000; AID 485346;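 active = inhibition of at least 50% at 8 µM in the primary screen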
Mdm2-MdmX conf: human Mdm2/MdmX binding inhibition, confirmed | shares compounds with Mdm2-MdmX inh | luminescent assay | inhibition, % at 8 µM | hit rate 55% among 10,000; in the data active = inhibition above about 40%
FLuc counter: inhibits full-length luciferase, flagging false Mdm2/MdmX hits. SaOS-2 full-length luciferase counterscreen, luminescence. shares compounds with Mdm2-MdmX inh. inhibition, % at 8 µM. hit rate 77% among 6,200. AID 504607;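 active = mean inhibition at 8 µM reaching about 37%, which flags the compound as non-specific, limit read from the data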;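 also: p53-null SaOS-2 cells with luciferase driven by a doxycycline-inducible promoter; compound on cells about two nights before reading with doxycycline added after day one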
The depositor's hits bear a star.

What do the screens show for `COC(=O)[C@@]12CCCCN1[C@H](c1ccc(-c3cccc(Cl)c3)c(OC)c1)[C@@H]1C(=O)N(C)C(=O)[C@@H]12`?
tim10-1 inh: 14.0; TIM10 inh: 10.2; MPTP block: -1.4; tim23-1 inh: 33.3; Mdm2-MdmX inh: 72.5*; Mdm2-MdmX conf: 25.2

How did COCCNC(=O)C[C@@H]1C[C@H]2c3cc(NC(=O)Nc4ccc(F)cc4)ccc3O[C@H]2[C@H](CO)O1 do in these assays?
MPTP block: -0.7

Results for Cc1coc2c(C)c3oc(=O)c(CCC(=O)N[C@H](C(=O)O)C(C)C)c(C)c3cc12 ?
MPTP block: 0.6

How did Fc1cccc(Cc2c(-c3ccc(Cl)cc3)nc3c(Cl)cc(C(F)(F)F)cn23)c1 do in these assays?
MPTP block: 2.2

How did COc1ccc(NC(=O)C2CCN(c3nc(C)cc(C)n3)CC2)cc1 do in these assays?
tim10-1 inh: 14.6; TIM10 inh: 9.0; MPTP block: 0.5; tim23-1 inh: 2.8; Mdm2-MdmX inh: -17.0

What do the screens show for `COc1cc(NC(=O)c2cc(-c3ccc4c(c3)OCO4)on2)cc(OC)c1OC`?
tim10-1 inh: -3.8; TIM10 inh: 10.3; MPTP block: -1.2; tim23-1 inh: 7.2; Mdm2-MdmX inh: 59.9*; Mdm2-MdmX conf: 42.0*; FLuc counter: 39.8*

Results for COc1ccc2[nH]c3c(c2c1)CC(C)NC3=O (centres undefined) ?
tim10-1 inh: -9.6; TIM10 inh: -1.4; MPTP block: 0.4; tim23-1 inh: -2.0; Mdm2-MdmX inh: 78.3*; Mdm2-MdmX conf: 74.0*; FLuc counter: 33.6

How did CCc1nc2ccc(C(=O)NCc3ccc(OC)cc3)cn2c1N(CC)CCN(C)C do in these assays?
MPTP block: -0.3

What do the screens show for `CCOc1ccc2noc3c2c1C(=O)c1ccccc1-3`?
tim10-1 inh: 29.3; TIM10 inh: 23.0; MPTP block: -0.1; tim23-1 inh: 47.1; Mdm2-MdmX inh: 32.1

Results for Cc1cc(C(=O)CN2C(=O)c3ccccc3C2=O)c(C)n1Cc1cccs1 ?
tim10-1 inh: 9.5; TIM10 inh: 9.2; MPTP block: -1.6; tim23-1 inh: -7.5; Mdm2-MdmX inh: 67.8*; Mdm2-MdmX conf: 67.0*; FLuc counter: 102.2*

How did C=CCOc1ccc(/C=C/C(=O)Nc2ccc(C(=O)NC)cc2)cc1 do in these assays?
tim10-1 inh: 2.5; TIM10 inh: -2.9; MPTP block: 0.6; tim23-1 inh: -20.8; Mdm2-MdmX inh: 75.4*; Mdm2-MdmX conf: 5.0

Results for O=C(NCc1cc(C(F)(F)F)ccc1Cl)c1cccc2c1C(=O)c1ccc(-c3ccc(OC(F)(F)F)cc3)cc1S2(=O)=O ?
tim10-1 inh: 8.5; TIM10 inh: -2.3; tim23-1 inh: 10.8; Mdm2-MdmX inh: 77.2*; Mdm2-MdmX conf: -13.0

What do the screens show for `CCOC(=O)[C@]12CCCC=C1N(Cc1ccc(Cl)cc1Cl)C(=O)[C@H](CC(=O)NCCc1ccccc1OC)C2`?
MPTP block: -2.1

What do the screens show for `CC1=C(C(=O)N2CCCCCC2)CC(CC(=O)NCc2cccc3ccccc23)C(=O)N1CCC1=CCCCC1` (centres undefined)?
MPTP block: -2.1

Results for CC1(C(=O)Nc2ccc3[nH]ncc3c2)CCN1C(=O)C1(c2ccccc2)CC1 (centres undefined) ?
MPTP block: 0.6

What do the screens show for `COc1cc(O)c(CC=C(C)C)c(O)c1C(=O)CCc1ccc(O)cc1`?
tim10-1 inh: 37.9; TIM10 inh: 26.3; MPTP block: 8.9; tim23-1 inh: 35.0; Mdm2-MdmX inh: 55.2*; Mdm2-MdmX conf: 2.8

What do the screens show for `COc1ccc(/C=N/NC(=O)c2csc(-n3nc(C)cc3C(F)(F)F)n2)cc1`?
tim10-1 inh: 11.3; TIM10 inh: 9.7; MPTP block: 0.6; tim23-1 inh: -4.2; Mdm2-MdmX inh: 50.2*; Mdm2-MdmX conf: 48.5*; FLuc counter: 69.9*

What do the screens show for `COc1ccc(NC(=O)C2c3ccccc3OCC(=O)N2Cc2ccc3c(c2)OCO3)cc1` (centres undefined)?
MPTP block: 1.1

How did Cc1cc(C)n(-c2nnc3n2N=C(c2c[nH]c4ccccc24)CS3)n1 do in these assays?
tim10-1 inh: -0.6; TIM10 inh: 0.5; MPTP block: -1.1; tim23-1 inh: 8.3; Mdm2-MdmX inh: 55.6*; Mdm2-MdmX conf: 45.7*; FLuc counter: 50.0*

How did Cc1ccc(C)c(CC(=O)N2CCCC(c3cc(C(=O)NCc4cccnc4)no3)C2)c1 (centres undefined) do in these assays?
MPTP block: -1.2

How did CN1CCN(C2Cc3cc(Cl)ccc3Sc3cc(F)ccc32)CC1 (centres undefined) do in these assays?
tim10-1 inh: 14.5; TIM10 inh: 32.1; MPTP block: -3.3; tim23-1 inh: 9.9; Mdm2-MdmX inh: 53.9*; Mdm2-MdmX conf: 23.9

Results for Cc1cccc(N2CCN(Cc3cn(C)nc3-c3ccccc3F)CC2)n1 ?
tim10-1 inh: 0.3; TIM10 inh: 13.5; MPTP block: 1.5; tim23-1 inh: 1.3; Mdm2-MdmX inh: 54.8*; Mdm2-MdmX conf: 69.7*; FLuc counter: 49.4*

How did CCOC(=O)c1c(NC(=O)c2ccncc2)sc(C)c1C do in these assays?
tim10-1 inh: -17.2; TIM10 inh: 4.7; MPTP block: -0.3; tim23-1 inh: 15.3; Mdm2-MdmX inh: 34.7

Results for CN=C1S/C(=C\c2ccc(SC)cc2)C(=O)N1C ?
tim10-1 inh: 35.9; TIM10 inh: 13.9; MPTP block: -2.7; tim23-1 inh: 22.5; Mdm2-MdmX inh: 5.5

How did CC1=C(C(=O)N(C)C)CC(CC(=O)NC2CCCCC2)C(=O)N1CCC1=CCCCC1 (centres undefined) do in these assays?
MPTP block: 0.2

What do the screens show for `Cc1ccc(C(C(=O)NCc2ccco2)N(C(=O)CNC(=O)c2cccs2)c2ccc(C)cc2C)cc1` (centres undefined)?
tim10-1 inh: 4.0; TIM10 inh: -2.3; MPTP block: 0.8; tim23-1 inh: -11.2; Mdm2-MdmX inh: 59.5*; Mdm2-MdmX conf: 3.8

Results for Cc1cccc(Cn2nnc3ccccc32)c1O ?
tim10-1 inh: -27.2; TIM10 inh: -41.9; MPTP block: -0.4; tim23-1 inh: 3.1; Mdm2-MdmX inh: -29.1

Results for O=C1CC(=C(c2ccccc2)c2ccccc2)C(=O)N1CCCCN1CCN(c2cccc(Cl)c2)CC1 ?
tim10-1 inh: 9.7; TIM10 inh: 12.0; MPTP block: 11.7; tim23-1 inh: -4.1; Mdm2-MdmX inh: 60.3*; Mdm2-MdmX conf: 36.6

Results for C[C@@H]1CN([C@H](C)CO)C(=O)Cc2cc(NS(=O)(=O)c3ccc(Cl)cc3)ccc2O[C@H]1CN(C)Cc1ccc(C(F)(F)F)cc1 ?
tim10-1 inh: 14.5; TIM10 inh: 9.6; MPTP block: 4.1; tim23-1 inh: 20.1; Mdm2-MdmX inh: 89.6*; Mdm2-MdmX conf: 62.2*; FLuc counter: 55.0*

How did COc1cc(-c2ccc(Nc3ccccc3C(=O)O)c(OC)c2)ccc1Nc1ccccc1C(=O)O do in these assays?
tim10-1 inh: -0.6; TIM10 inh: 5.5; MPTP block: 1.5; tim23-1 inh: 8.7; Mdm2-MdmX inh: 81.0*; Mdm2-MdmX conf: 31.9
